Some of the results follow. Unmarked numbers belong to inactive results. Calls of active or inactive are those of the source. Rule as the data show it: active = inhibition above about 32%; inactive = the rest.

Sequence of Mu-type opioid receptor (Homo sapiens) + Delta-type opioid receptor (Homo sapiens) (P35372 whole entry, looked up): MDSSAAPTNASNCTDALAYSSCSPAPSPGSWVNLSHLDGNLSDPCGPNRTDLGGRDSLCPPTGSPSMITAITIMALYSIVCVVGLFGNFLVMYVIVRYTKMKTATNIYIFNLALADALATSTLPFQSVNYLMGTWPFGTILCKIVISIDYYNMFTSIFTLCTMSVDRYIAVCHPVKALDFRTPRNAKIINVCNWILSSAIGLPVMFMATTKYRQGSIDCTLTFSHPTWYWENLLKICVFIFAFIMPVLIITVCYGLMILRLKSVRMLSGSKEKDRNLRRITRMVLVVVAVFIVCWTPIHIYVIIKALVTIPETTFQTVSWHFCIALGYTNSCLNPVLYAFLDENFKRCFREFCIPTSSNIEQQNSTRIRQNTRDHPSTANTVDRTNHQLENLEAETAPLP
Sequence of Mu-type opioid receptor (Homo sapiens) + Delta-type opioid receptor (Homo sapiens) (P41143 whole entry, looked up): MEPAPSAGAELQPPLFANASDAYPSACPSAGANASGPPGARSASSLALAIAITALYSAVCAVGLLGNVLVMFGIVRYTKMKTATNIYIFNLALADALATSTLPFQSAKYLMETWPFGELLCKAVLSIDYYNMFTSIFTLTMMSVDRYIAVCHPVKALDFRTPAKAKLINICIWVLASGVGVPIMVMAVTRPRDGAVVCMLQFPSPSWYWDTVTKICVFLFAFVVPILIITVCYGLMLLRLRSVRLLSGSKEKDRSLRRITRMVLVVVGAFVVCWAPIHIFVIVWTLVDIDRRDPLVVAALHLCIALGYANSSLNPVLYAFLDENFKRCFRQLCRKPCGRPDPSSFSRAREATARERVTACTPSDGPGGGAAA

The assay concerns the target Mu-type opioid receptor (Homo sapiens) + Delta-type opioid receptor (Homo sapiens) (UniProt P35372+P41143). Description: OPRM1-OPRD1 heterodimer inverse agonism – cell-based, luminescence, confirmation (AID 504900).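 Also: 0% = cells with DMSO and 100% = wells lacking cells with DMSO.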 The note with it: cells expressing OPRM1/OPRD1 heterodimer, at 9.3 µM, hits give high values.
For orientation: inhibition means the change of the read-out against control, counted positive when it falls. `CN(c1ccccc1)S(=O)(=O)c1ccc(NC(=O)COc2ccccc2)cc1`: the inhibition is -21.8%. As to `Cc1cccc(N=Nc2c(O)[nH]c3ccc(F)cc23)c1`, the inhibition was 20.6%. Regarding `Cc1cccc2c1N(CC(=O)OC(C)C)C(=O)C2=O`, the inhibition is -138%.

On to `CC(C)OC(=O)CN1C(=O)C(=O)c2ccccc21`, for which the inhibition was -355%.

`CSCCC(NC(=O)COc1ccccc1)C(=O)OCC(=O)c1cc2ccccc2o1` (centres undefined): the inhibition was 37.5% (active). For the compound `CCOc1ccc(NC(=O)c2cccc3c2C(=O)N(CC2CCCO2)C3)cc1` (centres undefined), the inhibition was -4.18%. `COC(=O)Cc1c(-c2[nH]c3ccccc3c2CC(=O)OC)[nH]c2ccccc12`: the inhibition is -123%.

Regarding `CCOC(=O)CN1C(=O)C(=O)c2cc(C)ccc21`, the inhibition was -25.7%. In the case of `O=C(CCl)NNc1cccc(Cl)n1`, the inhibition was 69.8% (active). Take `CCCCC(=O)NNC(=S)NC(=O)C(c1ccccc1)c1ccccc1`: the inhibition was -427%. For `C=CCn1c(N)c(C(=O)OCC(C)C)c2nc3ccccc3nc21`, the inhibition is 14.8%. Turning to `Cc1ccc2c(c1)C(O)(CC(=O)c1cccnc1)C(=O)N2` (centres undefined), the inhibition was 22.7%.

As for `Oc1ccc(N=Nc2nccs2)c(O)c1`, the inhibition was 12.6%. Turning to `CN(O)C(=S)c1ccccc1`, the inhibition was 16.7%. Turning to `CCOC(=O)CN1C(=O)C(O)(CC(=O)c2ccccn2)c2ccccc21` (centres undefined), the inhibition is 24.7%. Under `O=C1C(=O)N(CC2COc3ccccc3O2)c2ccccc21` (centres undefined) stands 15.2%. On to `N#CC1=C(N)C(C#N)(C#N)[C@H](c2ccsc2)[C@H]2COCC=C12`, for which the inhibition is -0.3%. As for `Cc1cccc(C)c1NC(=O)C(Cl)C(=O)c1ccccc1` (centres undefined), the figure is -42.6%. Under `COc1cc(NS(=O)(=O)c2ccc3ccccc3c2)c2ncccc2c1` stands -82.7%. As for `O=C1C(=O)N(c2ccccc2)c2ccccc21`, the figure is -11.8%. Turning to `CN(C)/C=C1/Nc2ccccc2C1=O`, the inhibition is -27.4%. Under `O=[N+]([O-])/C=C/c1ccc2c(ccn2Cc2ccccc2)c1` stands -234%; under `Cc1ccc(C(=O)CNc2ccc(F)cc2)cc1`, -20%. Regarding `Cc1ccc(NNC(=O)c2cccs2)cc1Cl`, the inhibition is -17.7%.

Source of the values: PubChem BioAssay AID504900 (The Scripps Research Institute Molecular Screening Center, 2011).
